Five compounds from PubChem BioAssay can be followed below.

SMILES strings stand for the structures. Records with an inconclusive call do not appear. Active and inactive are the calls of the source.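 The calls were made as follows, unless noted: active = aptamer binding inhibition above 30%, about 3 SD of noise from non-fluorescent compounds; inactive = inhibition at or below 30%.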

A short description of experiment [1]: yeast TOR pathway RPL19A-GFP modulators, primary screen, cell-based, S. cerevisiae, multiplex flow cytometry (AID 1862; in the data active = percent of DMSO control GFP below about 86%;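 also: lower values mimic rapamycin by blocking the RPL19A rise seen in DMSO cells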). The note with it: S. cerevisiae RPL19A-GFP strain, flow cytometry fluorescence, 3 h; at 10 µM; stronger effect = lower value. (In flow cytometry, cells or beads pass a laser one at a time.)
Experiment [2] is described as follows: modulators of MEP2-GFP levels in yeast, primary screen, S. cerevisiae, multiplex flow cytometry (AID 1867;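 active = GFP response, as percent of the DMSO control, above the screen-wide mean plus 3 SD, about 139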;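 also: median GFP channel fluorescence of barcode-gated MEP2-GFP cells measured by flow cytometry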). The note with it: S. cerevisiae MEP2-GFP strain, 3 h, at 10 µM, stronger effect = higher value, 100% means same as DMSO wells.
Experiment [3] can be described thus: modulators of CIT2-GFP expression in yeast, primary screen, S. cerevisiae, GFP fusion, multiplex flow cytometry (AID 1870;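 active = percent response above a set limit, the screen-wide mean plus 3 SD, cut at about 130% in these data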;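 also: barcoded CIT2-GFP strain pooled with four other GFP strains with rapamycin as positive control; median GFP fluorescence per well over plate mean of DMSO wells so 100% = DMSO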). The note with it: 3 h, at 10 µM, stronger effect = higher value.
Experiment [4] can be described thus: modulators of LAP4-GFP expression in yeast, primary screen, S. cerevisiae, multiplex flow cytometry (AID 1873;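 active = GFP signal, as percent of the solvent control, above the screen mean plus 3 SD, about 149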). The note with it: 3 h, at 10 µM, stronger effect = higher value.
Experiment [5] is described as follows: modulators of AGP1-GFP expression in yeast TOR pathway, primary screen, cell-based, multiplex flow cytometry, S. cerevisiae (AID 1887;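 active = GFP signal above the screen-wide mean plus 3 SD, that is over about 124.5% of the solvent control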;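 also: AGP1-GFP fusion strain of S. cerevisiae within a five-strain barcoded multiplex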). The note with it: 3 h, at 10 µM, stronger effect = higher value.
Experiment [6] is described as follows: inhibitors of CD8+ T cell-vesicle binding, pilot screen, LFA-1/ICAM-1 modulator project, MLPCN validation set, flow cytometry (AID 2523;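 active = response below a set limit, under 55% cells CD8-positive and vesicle-bound, and CD8 cells' 90th-percentile brightness under 279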;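 as to vesicle binding response: mean PE anti-B7-1 fluorescence of CD8+ cells relative to row control; 100% = QL9-loaded vesicles with DMSO vehicle in the same plate row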). As to conditions: 2C mouse CD8+ T cells, at 7 µM, stronger effect = lower value; double positive events: measured here: CD8+/vesicle+ event percentage.
Experiment [7] concerns the target Integrin beta-1 (Homo sapiens) + Integrin alpha-4 (Homo sapiens) (UniProt P13612+P05556). Description: inhibition of HUTS-21 binding to VLA-4, pilot screen, VLA-4 allosteric modulator project, U937 cells, HUTS-21 mAb, flow cytometry, validation set (AID 2674;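 active = inhibition above 50%, about 3 SD of the validation set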;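 also: antibody binding induced by the VLA-4 ligand LDV present at three times its Kd; 0% = LDV ligand with antibody and no compound and 100% = antibody without LDV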). The note with it: HUTS-21 LIBS mAb binding, at 6.7 µM, stronger effect = higher value, binding induced by LDV ligand.

Experiment [8] in a line: superoxide lowering in aged yeast cells, pilot screen, validation compound set (AID 2706;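 active = superoxide response below 65% of plate, a cut near 3 SD across the whole screen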;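 also: yeast exposed to compound for one week at 30 degrees C before staining; 100% = mean of all compound wells on the same plate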). As to conditions: S. cerevisiae aging, superoxide DHE fluorescence; at 10 µM, stronger effect = lower value.
Experiment [9] addresses Beta-adrenergic receptor kinase 1 (Homo sapiens) (UniProt P25098). Description: GRK2 binders displacing RNA aptamer, biochemical, validation, human GRK2, bead flow cytometry (AID 488806). As to conditions: bead-bound GRK2, FAM-aptamer displacement, at 10 µM, stronger effect = higher value.
Experiment [10] deals with AP-2 complex subunit beta (Homo sapiens) (UniProt P63010). The experiment can be described thus: inhibitors of arrestin peptide binding to AP2, pilot screen, biochemical, validation set, GST-AP2 beads, flow cytometry (AID 504541;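 active = inhibition above 54%, about 3 SD of non-fluorescent compounds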;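 also: AP2 carries R879A mutation and is captured from E. coli lysate; bead-bound FITC arrestin peptide fluorescence measuring arrestin peptide binding to AP2; 0% = DMSO wells and 100% = excess unlabeled arrestin peptide control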). The note with it: FITC arrestin peptide, at 10 µM, stronger effect = higher value, AP2 beta2 appendage fragment, R879A mutant.
Sequence of AP-2 complex subunit beta (Homo sapiens) (P63010 whole entry, looked up, the tested form may be a part, one chain of several): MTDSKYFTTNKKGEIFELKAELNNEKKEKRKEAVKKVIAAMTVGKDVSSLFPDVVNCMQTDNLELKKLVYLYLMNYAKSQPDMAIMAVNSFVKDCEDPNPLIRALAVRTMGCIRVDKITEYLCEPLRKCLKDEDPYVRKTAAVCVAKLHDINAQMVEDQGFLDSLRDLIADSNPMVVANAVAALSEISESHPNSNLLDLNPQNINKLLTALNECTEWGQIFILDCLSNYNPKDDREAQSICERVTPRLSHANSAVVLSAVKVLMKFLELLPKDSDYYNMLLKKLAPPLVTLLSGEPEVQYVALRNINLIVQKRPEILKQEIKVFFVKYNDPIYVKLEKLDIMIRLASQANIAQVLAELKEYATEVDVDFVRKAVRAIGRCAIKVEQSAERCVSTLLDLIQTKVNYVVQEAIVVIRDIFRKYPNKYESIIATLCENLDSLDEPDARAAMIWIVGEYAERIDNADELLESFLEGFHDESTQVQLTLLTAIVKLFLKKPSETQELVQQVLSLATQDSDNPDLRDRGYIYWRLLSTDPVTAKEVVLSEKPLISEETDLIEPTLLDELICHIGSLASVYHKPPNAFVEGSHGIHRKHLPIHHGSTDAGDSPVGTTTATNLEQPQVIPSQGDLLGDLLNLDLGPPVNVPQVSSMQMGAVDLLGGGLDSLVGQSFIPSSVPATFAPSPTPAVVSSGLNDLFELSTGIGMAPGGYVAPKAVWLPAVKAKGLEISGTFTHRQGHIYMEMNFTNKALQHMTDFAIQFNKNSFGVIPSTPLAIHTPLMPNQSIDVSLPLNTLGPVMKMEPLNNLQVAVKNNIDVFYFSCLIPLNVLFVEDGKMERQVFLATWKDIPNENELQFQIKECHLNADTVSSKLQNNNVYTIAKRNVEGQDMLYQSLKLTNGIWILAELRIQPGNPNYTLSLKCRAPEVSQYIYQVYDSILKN
The nature of experiment [11]: yeast V-ATPase proton transport modulators, S. cerevisiae, pHLuorin, HTS validation (AID 504600; in the data active = response above about 15%;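 also: plate controls were DMSO for no effect and reference compound for full effect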). The note with it: S. cerevisiae pHLuorin cytosolic pH, at 10 µM, stronger effect = higher value.
Experiment [12] deals with anti-desmoglein-3 scFv antibody binding to human DSG3. Description: inhibitors of anti-DSG3 scFv binding to DSG3, pilot screen, biochemical, validation compound set, bead-based, flow cytometry (AID 588368;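 active = binding below the plate cutoff, the plate median minus 3 SD, with a reading above zero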;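 also: signal is the median channel fluorescence of bead-bound GFP antibody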). The note with it: Protein G beads, DSG3-Fc, scFv-GFP binding, at 10 µM, stronger effect = lower value.
Experiment [13] is described as follows: inhibitors of fungal efflux pumps CDR1, CDR2, MDR1, pilot screen, validation compound set, multiplex, phenotypic (AID 588506;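 active = efflux inhibition above 0.42, the validation set average plus 4 SD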;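 also: Nile Red retained in cells so higher fluorescence means more efflux inhibition; 0 = negative control wells and 1 = enniatin B 25 µM full block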). As to conditions: S. cerevisiae pump-expressing triplex, Nile Red efflux flow cytometry; at 10 µM; stronger effect = higher value; the pumps come from Candida albicans.
Experiment [14] deals with ATP-binding cassette sub-family B member 6 (Homo sapiens) (UniProt Q9NP58). Description: ABCB6 transporter inhibitors, pilot screen, K562-ABCB6 cells, flow cytometry, validation set (AID 588550;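 active = inhibition above the screen-wide mean plus 3 SD, about 51%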;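 also: 0% = DMSO wells and 100% = benzethonium chloride 70 µM positive control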). As to conditions: K562-ABCB6 porphyrin accumulation, 1 h, at 10 µM, stronger effect = higher value.
Sequence of ATP-binding cassette sub-family B member 6 (Homo sapiens) (Q9NP58 whole entry, looked up): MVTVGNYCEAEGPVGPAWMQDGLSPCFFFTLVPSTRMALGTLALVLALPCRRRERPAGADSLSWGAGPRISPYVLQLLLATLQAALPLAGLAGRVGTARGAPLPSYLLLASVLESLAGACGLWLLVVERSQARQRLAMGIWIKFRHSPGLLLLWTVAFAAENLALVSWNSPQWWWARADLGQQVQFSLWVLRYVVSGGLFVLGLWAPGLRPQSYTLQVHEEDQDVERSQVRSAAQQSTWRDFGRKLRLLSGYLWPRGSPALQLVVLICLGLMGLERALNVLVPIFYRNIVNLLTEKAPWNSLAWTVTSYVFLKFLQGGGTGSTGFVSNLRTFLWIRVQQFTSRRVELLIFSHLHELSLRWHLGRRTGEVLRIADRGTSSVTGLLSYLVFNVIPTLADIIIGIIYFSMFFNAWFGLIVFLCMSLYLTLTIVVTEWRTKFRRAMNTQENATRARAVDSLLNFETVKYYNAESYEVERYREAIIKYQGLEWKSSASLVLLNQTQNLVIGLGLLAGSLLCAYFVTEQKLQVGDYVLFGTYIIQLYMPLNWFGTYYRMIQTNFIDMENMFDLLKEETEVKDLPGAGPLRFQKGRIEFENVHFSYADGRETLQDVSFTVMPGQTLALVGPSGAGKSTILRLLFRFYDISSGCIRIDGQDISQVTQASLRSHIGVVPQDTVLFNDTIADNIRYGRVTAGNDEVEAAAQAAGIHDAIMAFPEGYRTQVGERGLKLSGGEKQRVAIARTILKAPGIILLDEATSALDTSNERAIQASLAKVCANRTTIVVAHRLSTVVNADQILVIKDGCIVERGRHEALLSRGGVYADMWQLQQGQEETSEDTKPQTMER
Experiment [15] is described as follows: promoters of myeloid differentiation in arrested cells, primary screen, cell-based, GFP/MAC1 double positive, flow cytometry, validation set (AID 588685;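 active = differentiation response of at least 50%, scaled between solvent and reference control, from cells with both markers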;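 also: compound exposure lasts four days before antibody staining and flow analysis; 0% = DMSO wells and 100% = 5 µM fulvestrant positive control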). As to conditions: ER-HoxA9 marrow cells, stronger effect = higher value, normalized: vehicle 0, fulvestrant 100.
For experiment [16], the target named is Beta-2 adrenergic receptor (Homo sapiens) (UniProt P07550). Description: beta2AR agonists driving receptor internalization, pilot screen, cell-based, FAP fluorogen, flow cytometry, validation set (AID 504459;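 active = percent response above 42, roughly 3 SD of non-fluorescent test compounds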;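 also: agonist-driven loss of surface beta2AR via internalization measured by FAP dye flow cytometry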). As to conditions: Am2.2-beta2AR cells, FAP surface receptor flow cytometry; at 10 µM; stronger effect = higher value.
Sequence of Beta-2 adrenergic receptor (Homo sapiens) (P07550 whole entry, looked up): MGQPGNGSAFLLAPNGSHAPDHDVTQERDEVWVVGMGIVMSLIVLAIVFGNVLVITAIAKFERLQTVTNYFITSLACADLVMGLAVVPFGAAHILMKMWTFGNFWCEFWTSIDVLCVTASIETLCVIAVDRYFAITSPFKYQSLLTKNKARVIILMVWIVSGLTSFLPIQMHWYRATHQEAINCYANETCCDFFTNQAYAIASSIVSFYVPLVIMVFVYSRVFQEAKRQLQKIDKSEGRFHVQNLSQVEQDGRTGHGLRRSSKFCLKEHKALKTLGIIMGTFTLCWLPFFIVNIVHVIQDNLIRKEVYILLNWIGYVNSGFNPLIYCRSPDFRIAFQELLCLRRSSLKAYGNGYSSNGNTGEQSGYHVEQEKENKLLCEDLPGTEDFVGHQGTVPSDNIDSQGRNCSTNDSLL

Sequence of Integrin beta-1 (Homo sapiens) + Integrin alpha-4 (Homo sapiens) (P05556 whole entry, looked up): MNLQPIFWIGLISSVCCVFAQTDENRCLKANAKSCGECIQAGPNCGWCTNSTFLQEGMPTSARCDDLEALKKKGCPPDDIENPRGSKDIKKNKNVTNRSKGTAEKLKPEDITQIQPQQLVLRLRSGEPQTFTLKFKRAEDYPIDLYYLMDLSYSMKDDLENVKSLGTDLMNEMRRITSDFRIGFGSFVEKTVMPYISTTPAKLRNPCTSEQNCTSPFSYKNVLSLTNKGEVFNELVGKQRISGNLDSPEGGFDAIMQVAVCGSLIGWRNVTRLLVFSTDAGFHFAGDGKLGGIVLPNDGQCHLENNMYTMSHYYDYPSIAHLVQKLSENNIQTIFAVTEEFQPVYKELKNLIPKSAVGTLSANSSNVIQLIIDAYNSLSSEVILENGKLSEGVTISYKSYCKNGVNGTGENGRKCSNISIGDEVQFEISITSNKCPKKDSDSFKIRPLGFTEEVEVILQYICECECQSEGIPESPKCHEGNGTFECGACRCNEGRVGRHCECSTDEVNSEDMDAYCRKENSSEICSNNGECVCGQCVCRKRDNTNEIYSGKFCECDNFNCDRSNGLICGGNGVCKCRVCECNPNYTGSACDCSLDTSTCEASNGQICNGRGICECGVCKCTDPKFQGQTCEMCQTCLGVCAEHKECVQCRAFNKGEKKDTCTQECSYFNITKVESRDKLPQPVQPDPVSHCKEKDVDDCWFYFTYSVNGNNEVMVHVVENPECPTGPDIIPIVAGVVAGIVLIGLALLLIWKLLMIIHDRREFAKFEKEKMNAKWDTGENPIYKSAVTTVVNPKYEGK
Sequence of Integrin beta-1 (Homo sapiens) + Integrin alpha-4 (Homo sapiens) (P13612 whole entry, looked up): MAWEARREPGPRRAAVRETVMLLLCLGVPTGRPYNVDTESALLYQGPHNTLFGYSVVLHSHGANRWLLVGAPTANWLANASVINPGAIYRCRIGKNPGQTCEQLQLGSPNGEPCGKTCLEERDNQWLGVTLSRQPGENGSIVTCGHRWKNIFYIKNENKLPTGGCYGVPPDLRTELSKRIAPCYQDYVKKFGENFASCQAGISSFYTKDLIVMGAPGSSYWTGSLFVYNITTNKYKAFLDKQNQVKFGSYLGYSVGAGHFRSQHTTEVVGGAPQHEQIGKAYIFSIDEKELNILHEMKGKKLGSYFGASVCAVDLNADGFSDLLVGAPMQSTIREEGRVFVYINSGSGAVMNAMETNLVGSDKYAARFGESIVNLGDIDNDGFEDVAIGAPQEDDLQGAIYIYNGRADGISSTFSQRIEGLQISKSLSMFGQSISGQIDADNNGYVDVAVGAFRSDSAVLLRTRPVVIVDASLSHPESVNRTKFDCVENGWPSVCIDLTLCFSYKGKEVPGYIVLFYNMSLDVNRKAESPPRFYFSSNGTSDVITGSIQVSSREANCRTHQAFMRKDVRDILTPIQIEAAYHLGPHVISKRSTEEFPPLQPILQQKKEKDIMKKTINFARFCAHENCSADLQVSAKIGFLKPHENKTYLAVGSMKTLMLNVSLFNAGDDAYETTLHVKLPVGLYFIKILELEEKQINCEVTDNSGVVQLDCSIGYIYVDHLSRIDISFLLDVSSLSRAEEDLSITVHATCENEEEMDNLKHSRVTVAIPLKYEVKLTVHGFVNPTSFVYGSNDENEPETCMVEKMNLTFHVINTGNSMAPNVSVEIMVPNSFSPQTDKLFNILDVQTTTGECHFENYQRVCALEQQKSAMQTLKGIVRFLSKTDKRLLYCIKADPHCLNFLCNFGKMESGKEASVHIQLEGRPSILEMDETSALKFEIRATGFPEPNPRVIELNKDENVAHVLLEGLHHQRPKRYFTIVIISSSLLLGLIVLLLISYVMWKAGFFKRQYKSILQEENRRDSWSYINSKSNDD
Sequence of Beta-adrenergic receptor kinase 1 (Homo sapiens) (P25098 whole entry, looked up): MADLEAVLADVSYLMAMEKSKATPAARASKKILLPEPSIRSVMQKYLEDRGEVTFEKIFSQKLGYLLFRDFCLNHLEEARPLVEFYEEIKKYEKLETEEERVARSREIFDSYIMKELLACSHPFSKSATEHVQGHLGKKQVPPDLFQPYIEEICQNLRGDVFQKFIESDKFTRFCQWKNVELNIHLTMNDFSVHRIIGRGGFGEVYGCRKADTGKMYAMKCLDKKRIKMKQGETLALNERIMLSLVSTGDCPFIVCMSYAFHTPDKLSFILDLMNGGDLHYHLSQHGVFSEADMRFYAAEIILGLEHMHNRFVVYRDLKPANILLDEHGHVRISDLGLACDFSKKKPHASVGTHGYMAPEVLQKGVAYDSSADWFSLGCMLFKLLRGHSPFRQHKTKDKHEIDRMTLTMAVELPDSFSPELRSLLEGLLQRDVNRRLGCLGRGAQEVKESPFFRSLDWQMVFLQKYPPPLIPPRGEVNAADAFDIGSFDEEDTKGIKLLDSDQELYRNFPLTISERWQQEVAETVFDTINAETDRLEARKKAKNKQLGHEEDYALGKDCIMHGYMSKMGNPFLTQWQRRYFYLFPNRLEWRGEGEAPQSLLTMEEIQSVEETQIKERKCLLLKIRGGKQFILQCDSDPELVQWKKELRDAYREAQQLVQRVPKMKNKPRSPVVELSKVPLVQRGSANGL

The term inhibition denotes the relative decrease from the control value, in per cent. As to `CC(=O)Oc1cc(C(C)C)c(OCCN(C)C)cc1C`, in [1], the percent of DMSO control GFP was 103% (inactive). Also, the values for the GFP response vs DMSO in experiment [2] and in experiment [4] were 104% (inactive) and 97.4% (inactive), respectively. Besides, the percent response of DMSO control in experiment [3] was 94.9% (inactive). Moreover, the GFP response, % of DMSO in [5] is 99.9% (inactive). Moreover, the double positive events in [6] is 52.8%. For the same compound, in experiment [6], the vesicle binding response is 152% (inactive). The inhibition was -0.24% (inactive) in [7], -9.83% (inactive) in [10] and 10% (inactive) in experiment [14]. Besides, in [8], the superoxide response (% of plate) is 106% (inactive). In experiment [9], the aptamer binding inhibition is 6% (inactive). Moreover, the response in experiment [11] was 8.27% (inactive). Moreover, the binding (% of control) in experiment [12] was 95.2% (inactive). In addition, in experiment [13], the efflux inhibition (fraction of control) was 0.1 (inactive). Moreover, the differentiation response in experiment [15] is 19.2% (inactive).

Take `COc1cccc(C2CCCN2Cc2nc(CCC(C)C)no2)c1` (stereo not given): in experiment [1], the percent of DMSO control GFP is 101% (inactive). Further, the GFP response vs DMSO in [2] is 116% (inactive); in experiment [4], 109% (inactive). In [3], the percent response of DMSO control is 103% (inactive). The GFP response, % of DMSO in experiment [5] is 101% (inactive). The compound also gave a double positive events in experiment [6] of 54.6%. In addition, the vesicle binding response in experiment [6] was 135% (inactive). Moreover, the inhibition in experiment [7] is -9.57% (inactive); in experiment [10], 5.57% (inactive); in experiment [14], 8% (inactive). Further, in [8], the superoxide response (% of plate) is 102% (inactive). Also, in [9], the aptamer binding inhibition is 0% (inactive). For the same compound, the response in experiment [11] is 3.31% (inactive). The binding (% of control) in experiment [12] was 104% (inactive). Also, the efflux inhibition (fraction of control) in experiment [13] was 0.25 (inactive). Further, the differentiation response in [15] was 4.64% (inactive).

Regarding `CCCCOc1ccc(OCCCN2CCOCC2)cc1`, the percent of DMSO control GFP in experiment [1] is 86.5% (inactive). Also, the GFP response vs DMSO in [2] is 136% (inactive); in experiment [4] it was 86.9% (inactive). For the same compound, the percent response of DMSO control in experiment [3] is 104% (inactive). In experiment [5], the GFP response, % of DMSO was 95.9% (inactive). In [6], the double positive events came out at 56%. The inhibition was 11.3% (inactive) in experiment [7], -2.38% (inactive) in [10] and 11% (inactive) in experiment [14]. The superoxide response (% of plate) in [8] is 112% (inactive). The aptamer binding inhibition in experiment [9] was 3% (inactive). The response is -8.98% (inactive) in [16] and 1.62% (inactive) in experiment [11]. Also, in [12], the binding (% of control) is 106% (inactive). Moreover, the efflux inhibition (fraction of control) in experiment [13] is -0.06 (inactive). The differentiation response in experiment [15] was 4.91% (inactive).

In the case of `COc1ccc(-c2onc(C)c2-c2ccc(C(=O)OC(C)C)o2)c(O)c1`, the percent of DMSO control GFP in [1] is 102% (inactive). Also, the GFP response vs DMSO is 109% (inactive) in experiment [2] and 102% (inactive) in experiment [4]. Also, in [3], the percent response of DMSO control was 93.4% (inactive). Further, in [5], the GFP response, % of DMSO was 90.1% (inactive). In [6], this compound displayed a double positive events of 71.4%. Besides, the results for the inhibition in [7], in experiment [10] and in experiment [14] were 2.93% (inactive), -6.7% (inactive) and 5% (inactive), respectively. Besides, the superoxide response (% of plate) in experiment [8] was 95.6% (inactive). Besides, in experiment [9], the aptamer binding inhibition was -3% (inactive). Further, the response in experiment [16] was 58.6% (active); in experiment [11], -0.7% (inactive). Besides, in experiment [12], the binding (% of control) was 105% (inactive). In [13], the efflux inhibition (fraction of control) is -0.02 (inactive). Also, in experiment [15], the differentiation response is 13% (inactive).

As to `COc1ccc(Cc2nc(-c3ccc(Br)cc3)no2)cc1`, the percent of DMSO control GFP in [1] is 100% (inactive). For the same compound, the GFP response vs DMSO in experiment [2] was 103% (inactive); in experiment [4], 95.3% (inactive). Besides, the percent response of DMSO control in experiment [3] was 101% (inactive). Besides, in experiment [5], the GFP response, % of DMSO was 102% (inactive). For the same compound, the double positive events in [6] was 40%. For the same compound, the inhibition was -12.9% (inactive) in [7], 58.9% (active) in experiment [10] and -4% (inactive) in [14]. The superoxide response (% of plate) in [8] is 117% (inactive). Moreover, the aptamer binding inhibition in experiment [9] is -1% (inactive). The results for the response in experiment [16] and in [11] were -5.31% (inactive) and -2.85% (inactive), respectively. For the same compound, the binding (% of control) in experiment [12] is 99.3% (inactive). In addition, the efflux inhibition (fraction of control) in experiment [13] was 0.14 (inactive). Besides, the differentiation response in [15] was 48.1% (inactive).
